These results are taken from ChEMBL document CHEMBL1961873, “Compounds: GSK PKIS; Assays: Nanosyn kinase panel” (2012).

Assay [1] deals with T1, Tyrosine-protein kinase receptor TYRO3 (Homo sapiens) (UniProt Q06418).
T1 sequence (whole entry): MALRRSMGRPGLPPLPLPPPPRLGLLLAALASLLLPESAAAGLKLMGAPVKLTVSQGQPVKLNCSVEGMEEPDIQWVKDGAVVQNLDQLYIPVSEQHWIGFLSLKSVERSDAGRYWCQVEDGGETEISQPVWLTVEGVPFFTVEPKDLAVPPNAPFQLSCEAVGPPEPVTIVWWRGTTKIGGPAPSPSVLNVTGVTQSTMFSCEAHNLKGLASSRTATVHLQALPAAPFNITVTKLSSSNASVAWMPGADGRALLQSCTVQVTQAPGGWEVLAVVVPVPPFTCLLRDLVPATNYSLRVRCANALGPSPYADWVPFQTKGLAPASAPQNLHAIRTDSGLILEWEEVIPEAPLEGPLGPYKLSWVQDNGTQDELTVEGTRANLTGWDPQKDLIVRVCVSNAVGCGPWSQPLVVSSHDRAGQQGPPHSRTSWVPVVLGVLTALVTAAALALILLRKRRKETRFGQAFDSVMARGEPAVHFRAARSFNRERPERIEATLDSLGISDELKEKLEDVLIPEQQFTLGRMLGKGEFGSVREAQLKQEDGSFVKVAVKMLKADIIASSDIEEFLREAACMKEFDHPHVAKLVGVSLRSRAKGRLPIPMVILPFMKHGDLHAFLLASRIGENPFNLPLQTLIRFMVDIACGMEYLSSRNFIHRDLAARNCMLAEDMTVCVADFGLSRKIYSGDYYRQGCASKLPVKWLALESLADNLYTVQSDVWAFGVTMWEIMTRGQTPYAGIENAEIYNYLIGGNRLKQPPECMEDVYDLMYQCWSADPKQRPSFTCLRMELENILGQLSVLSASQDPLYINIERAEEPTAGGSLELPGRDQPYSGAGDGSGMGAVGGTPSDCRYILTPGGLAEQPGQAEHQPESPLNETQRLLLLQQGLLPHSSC
The settings on record: at 1 µM.

Assay [2] concerns the target Tyrosine-protein kinase Yes (Homo sapiens) (UniProt P07947). The settings on record: at 0.1 µM.
For assay [3] the target is unchanged. As to conditions: at 1 µM.
Assay [4] concerns the target T2, Tyrosine-protein kinase ZAP-70 (Homo sapiens) (UniProt P43403).
T2 sequence (whole entry): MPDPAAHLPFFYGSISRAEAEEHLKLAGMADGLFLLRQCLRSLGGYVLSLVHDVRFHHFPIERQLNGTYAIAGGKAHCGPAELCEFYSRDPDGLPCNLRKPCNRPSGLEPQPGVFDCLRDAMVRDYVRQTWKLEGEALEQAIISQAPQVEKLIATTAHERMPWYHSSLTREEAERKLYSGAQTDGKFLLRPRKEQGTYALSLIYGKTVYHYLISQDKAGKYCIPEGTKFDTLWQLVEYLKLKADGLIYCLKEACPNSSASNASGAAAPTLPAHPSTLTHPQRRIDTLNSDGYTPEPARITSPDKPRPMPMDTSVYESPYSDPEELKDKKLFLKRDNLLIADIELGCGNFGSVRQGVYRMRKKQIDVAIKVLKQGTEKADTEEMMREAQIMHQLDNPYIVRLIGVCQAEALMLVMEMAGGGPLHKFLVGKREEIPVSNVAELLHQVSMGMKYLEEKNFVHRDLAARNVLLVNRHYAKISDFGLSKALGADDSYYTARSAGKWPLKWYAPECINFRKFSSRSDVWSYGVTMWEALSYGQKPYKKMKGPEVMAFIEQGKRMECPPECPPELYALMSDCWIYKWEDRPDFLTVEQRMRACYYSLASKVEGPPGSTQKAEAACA
The settings on record: at 0.1 µM.

The target of assay [5] is T2, Tyrosine-protein kinase ZAP-70 (Homo sapiens). The settings on record: at 1 µM.
For assay [6], the target named is Serine/threonine-protein kinase B-raf (Homo sapiens) (UniProt P15056). As to conditions: at 0.1 µM.
Sequence of Serine/threonine-protein kinase B-raf (Homo sapiens) (P15056 whole entry): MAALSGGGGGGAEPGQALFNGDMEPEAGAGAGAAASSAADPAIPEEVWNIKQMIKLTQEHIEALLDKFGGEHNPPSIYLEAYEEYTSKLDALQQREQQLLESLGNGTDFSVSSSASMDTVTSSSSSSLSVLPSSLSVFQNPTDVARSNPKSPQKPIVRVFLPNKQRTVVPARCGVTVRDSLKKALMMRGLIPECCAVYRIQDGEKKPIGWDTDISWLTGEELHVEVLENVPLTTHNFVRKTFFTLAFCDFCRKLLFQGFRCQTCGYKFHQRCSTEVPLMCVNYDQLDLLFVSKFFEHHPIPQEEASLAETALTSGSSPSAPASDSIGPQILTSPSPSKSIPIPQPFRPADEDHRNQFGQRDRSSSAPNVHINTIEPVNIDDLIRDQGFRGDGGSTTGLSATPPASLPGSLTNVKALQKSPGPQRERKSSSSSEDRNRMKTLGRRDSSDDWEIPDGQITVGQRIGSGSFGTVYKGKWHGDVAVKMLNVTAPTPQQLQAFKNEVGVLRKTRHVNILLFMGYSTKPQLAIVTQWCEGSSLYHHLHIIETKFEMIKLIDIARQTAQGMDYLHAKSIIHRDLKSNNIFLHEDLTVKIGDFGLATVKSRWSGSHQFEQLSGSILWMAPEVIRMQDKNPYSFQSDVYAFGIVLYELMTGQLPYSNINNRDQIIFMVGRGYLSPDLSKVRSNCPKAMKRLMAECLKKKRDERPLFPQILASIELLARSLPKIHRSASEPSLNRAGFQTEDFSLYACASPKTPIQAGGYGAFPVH
For assay [7] the target is unchanged. The settings on record: at 1 µM.
The test system of assay [8] is Serine/threonine-protein kinase B-raf (Homo sapiens), P15056 [V600E]. As to conditions: at 0.1 µM.
Sequence of Serine/threonine-protein kinase B-raf (Homo sapiens), P15056 [V600E] (P15056 whole entry V600E): as the sequence (P15056 whole entry) above, with V600E counted along it
Assay [9] shares this test system. As to conditions: at 1 µM.
The target of assay [10] is RAF proto-oncogene serine/threonine-protein kinase (Homo sapiens) (UniProt P04049). As to conditions: at 0.1 µM.
Sequence of RAF proto-oncogene serine/threonine-protein kinase (Homo sapiens) (P04049 whole entry): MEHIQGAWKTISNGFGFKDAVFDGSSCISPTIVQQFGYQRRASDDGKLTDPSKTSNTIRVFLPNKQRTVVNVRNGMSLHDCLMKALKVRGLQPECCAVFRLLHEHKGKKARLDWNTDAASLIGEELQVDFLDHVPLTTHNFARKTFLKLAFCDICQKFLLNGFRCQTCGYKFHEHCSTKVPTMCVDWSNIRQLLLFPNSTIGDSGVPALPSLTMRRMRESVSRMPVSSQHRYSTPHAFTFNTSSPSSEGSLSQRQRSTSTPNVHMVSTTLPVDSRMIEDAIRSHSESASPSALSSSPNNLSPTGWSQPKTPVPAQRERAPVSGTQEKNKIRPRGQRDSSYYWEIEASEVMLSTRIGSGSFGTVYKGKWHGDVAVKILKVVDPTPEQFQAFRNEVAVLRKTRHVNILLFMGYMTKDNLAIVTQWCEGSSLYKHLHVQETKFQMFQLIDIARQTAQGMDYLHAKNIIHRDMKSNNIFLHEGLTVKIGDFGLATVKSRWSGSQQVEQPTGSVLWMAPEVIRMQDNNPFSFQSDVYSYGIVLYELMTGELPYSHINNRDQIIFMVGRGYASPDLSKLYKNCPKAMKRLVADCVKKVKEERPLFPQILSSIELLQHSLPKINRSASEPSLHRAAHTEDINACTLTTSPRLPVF
Assay [11] has the same target. The settings on record: at 1 µM.
Assay [12] has as its target T3, Interleukin-1 receptor-associated kinase 4 (Homo sapiens) (UniProt Q9NWZ3).
T3 sequence (whole entry): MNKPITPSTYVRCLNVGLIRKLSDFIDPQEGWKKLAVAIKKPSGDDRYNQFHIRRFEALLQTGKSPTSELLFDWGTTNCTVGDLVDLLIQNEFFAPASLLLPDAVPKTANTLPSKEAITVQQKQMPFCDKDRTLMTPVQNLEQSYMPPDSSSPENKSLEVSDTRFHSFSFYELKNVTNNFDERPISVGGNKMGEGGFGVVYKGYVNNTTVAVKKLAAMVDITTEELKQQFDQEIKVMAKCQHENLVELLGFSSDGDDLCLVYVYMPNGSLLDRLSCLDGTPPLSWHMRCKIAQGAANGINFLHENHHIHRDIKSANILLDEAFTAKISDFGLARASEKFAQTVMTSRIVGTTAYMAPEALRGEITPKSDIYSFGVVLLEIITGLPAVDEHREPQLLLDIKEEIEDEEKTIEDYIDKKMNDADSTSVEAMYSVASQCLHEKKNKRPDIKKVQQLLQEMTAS
As to conditions: at 0.1 µM.

Assay [13] addresses T3, Interleukin-1 receptor-associated kinase 4 (Homo sapiens). As to conditions: at 1 µM.
Assay [14] deals with Leucine-rich repeat serine/threonine-protein kinase 2 (Homo sapiens) (UniProt Q5S007). As to conditions: at 0.1 µM.
Sequence of Leucine-rich repeat serine/threonine-protein kinase 2 (Homo sapiens) (Q5S007 whole entry): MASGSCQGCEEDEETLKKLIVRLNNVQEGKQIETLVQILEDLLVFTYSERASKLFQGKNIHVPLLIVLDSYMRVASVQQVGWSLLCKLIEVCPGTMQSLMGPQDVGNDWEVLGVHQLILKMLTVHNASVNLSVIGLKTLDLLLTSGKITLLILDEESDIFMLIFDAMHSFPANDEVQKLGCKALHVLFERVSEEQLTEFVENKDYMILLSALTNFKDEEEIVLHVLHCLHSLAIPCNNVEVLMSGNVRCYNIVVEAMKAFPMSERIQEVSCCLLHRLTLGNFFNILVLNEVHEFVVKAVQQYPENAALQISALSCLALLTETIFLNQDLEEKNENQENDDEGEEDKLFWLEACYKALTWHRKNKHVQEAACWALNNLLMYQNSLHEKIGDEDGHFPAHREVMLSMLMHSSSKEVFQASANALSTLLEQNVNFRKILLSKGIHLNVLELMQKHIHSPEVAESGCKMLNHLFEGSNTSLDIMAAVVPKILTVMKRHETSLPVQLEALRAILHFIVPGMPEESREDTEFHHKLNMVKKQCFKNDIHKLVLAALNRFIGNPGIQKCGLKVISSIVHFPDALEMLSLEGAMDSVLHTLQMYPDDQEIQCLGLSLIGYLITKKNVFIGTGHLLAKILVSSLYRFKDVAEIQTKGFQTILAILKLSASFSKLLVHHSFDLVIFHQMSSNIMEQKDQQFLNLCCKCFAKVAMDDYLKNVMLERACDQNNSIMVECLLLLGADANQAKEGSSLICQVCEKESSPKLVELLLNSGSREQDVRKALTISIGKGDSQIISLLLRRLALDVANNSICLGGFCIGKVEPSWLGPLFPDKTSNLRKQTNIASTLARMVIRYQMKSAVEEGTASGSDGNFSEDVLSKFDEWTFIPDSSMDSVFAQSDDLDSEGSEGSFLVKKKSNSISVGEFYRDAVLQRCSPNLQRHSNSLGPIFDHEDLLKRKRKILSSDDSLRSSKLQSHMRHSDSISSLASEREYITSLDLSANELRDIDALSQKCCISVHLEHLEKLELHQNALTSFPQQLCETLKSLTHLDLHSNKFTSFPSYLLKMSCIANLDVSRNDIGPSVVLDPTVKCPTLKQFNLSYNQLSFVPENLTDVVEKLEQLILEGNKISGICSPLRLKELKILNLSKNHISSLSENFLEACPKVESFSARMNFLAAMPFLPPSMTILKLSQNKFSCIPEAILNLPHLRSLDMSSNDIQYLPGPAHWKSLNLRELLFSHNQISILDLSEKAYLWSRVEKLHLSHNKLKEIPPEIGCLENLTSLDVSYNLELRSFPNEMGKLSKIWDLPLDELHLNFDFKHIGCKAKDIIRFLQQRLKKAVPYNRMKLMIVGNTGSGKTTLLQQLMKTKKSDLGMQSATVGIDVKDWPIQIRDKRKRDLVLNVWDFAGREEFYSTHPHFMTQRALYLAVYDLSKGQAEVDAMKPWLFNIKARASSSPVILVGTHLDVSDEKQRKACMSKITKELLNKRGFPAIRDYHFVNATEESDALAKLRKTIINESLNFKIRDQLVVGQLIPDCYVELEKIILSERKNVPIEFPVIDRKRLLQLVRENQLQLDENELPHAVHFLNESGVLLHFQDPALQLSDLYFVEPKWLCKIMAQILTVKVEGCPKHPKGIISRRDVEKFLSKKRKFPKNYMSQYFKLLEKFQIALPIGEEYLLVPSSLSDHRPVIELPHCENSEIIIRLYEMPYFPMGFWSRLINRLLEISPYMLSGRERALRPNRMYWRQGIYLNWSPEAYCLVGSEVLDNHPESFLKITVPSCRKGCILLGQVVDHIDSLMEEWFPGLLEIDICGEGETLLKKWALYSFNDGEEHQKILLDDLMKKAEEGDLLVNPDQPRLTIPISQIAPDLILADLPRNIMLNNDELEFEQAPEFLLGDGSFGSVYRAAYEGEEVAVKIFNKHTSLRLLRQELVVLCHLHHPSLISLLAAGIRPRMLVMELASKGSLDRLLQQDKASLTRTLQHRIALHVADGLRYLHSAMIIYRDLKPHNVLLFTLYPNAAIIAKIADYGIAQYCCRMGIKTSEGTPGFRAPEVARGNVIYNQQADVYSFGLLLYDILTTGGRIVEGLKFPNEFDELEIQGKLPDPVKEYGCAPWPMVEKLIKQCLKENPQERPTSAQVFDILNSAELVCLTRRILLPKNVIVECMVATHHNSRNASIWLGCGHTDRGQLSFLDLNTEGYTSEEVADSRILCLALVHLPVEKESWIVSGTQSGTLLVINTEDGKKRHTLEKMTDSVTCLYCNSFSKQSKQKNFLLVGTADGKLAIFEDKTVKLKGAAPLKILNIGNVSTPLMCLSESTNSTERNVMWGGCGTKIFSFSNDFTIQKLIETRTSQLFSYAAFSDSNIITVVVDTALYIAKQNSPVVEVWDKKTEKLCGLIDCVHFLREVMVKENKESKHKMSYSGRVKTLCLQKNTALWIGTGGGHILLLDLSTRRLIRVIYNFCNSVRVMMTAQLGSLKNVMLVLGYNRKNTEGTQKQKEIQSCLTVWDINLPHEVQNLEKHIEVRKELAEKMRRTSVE
Assay [15] has the same target. The settings on record: at 1 µM.
For assay [16], the system named is Leucine-rich repeat serine/threonine-protein kinase 2 (Homo sapiens), Q5S007 [G2019S]. As to conditions: at 0.1 µM.
Sequence of Leucine-rich repeat serine/threonine-protein kinase 2 (Homo sapiens), Q5S007 [G2019S] (Q5S007 whole entry G2019S): as the sequence (Q5S007 whole entry) above, with G2019S counted along it
For assay [17] the test system is unchanged. As to conditions: at 1 µM.

Sequence of Tyrosine-protein kinase Yes (Homo sapiens) (P07947 2-543 limits assumed): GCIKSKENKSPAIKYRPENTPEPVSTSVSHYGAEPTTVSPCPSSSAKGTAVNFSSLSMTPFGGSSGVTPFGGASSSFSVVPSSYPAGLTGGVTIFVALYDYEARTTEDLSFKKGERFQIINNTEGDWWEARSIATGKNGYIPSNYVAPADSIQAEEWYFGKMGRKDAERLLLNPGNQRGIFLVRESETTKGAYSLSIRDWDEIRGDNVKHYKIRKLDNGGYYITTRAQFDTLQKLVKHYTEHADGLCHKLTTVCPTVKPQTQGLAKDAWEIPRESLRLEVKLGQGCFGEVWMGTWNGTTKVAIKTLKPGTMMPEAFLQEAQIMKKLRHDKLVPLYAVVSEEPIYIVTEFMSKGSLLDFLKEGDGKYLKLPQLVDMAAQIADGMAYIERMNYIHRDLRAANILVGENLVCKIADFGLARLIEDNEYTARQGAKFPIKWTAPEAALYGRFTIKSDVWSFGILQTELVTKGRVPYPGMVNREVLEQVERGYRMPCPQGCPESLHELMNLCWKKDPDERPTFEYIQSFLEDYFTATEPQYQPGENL

For the molecule `CCN(CC)S(=O)(=O)c1ccc(OC)c(Nc2ncc(-c3ccccc3)o2)c1`, the inhibition in assay [1] was 45.8%; in assay [2], 24.2%; in assay [3] it was 58.6%; in assay [4], 2.08%; in assay [5], -0.02%; in [6] it was 0.42%. Also, the inhibition in assay [7] is 0.29%; in assay [8] it was -0.35%; in assay [9] it was 0.01%; in [10], 0.35%; in assay [11], -0.65%; in assay [12] it was 0.75%. In addition, the inhibition came to 0.8% in assay [13]; 2.62% in [14]; 5.16% in assay [15]; 1.76% in [16]; 9.32% in [17].

Turning to `CCCN1CCC(c2ccc(Nc3nc(Nc4cc(F)ccc4C(N)=O)c4cc[nH]c4n3)c(OC)c2)CC1`, the inhibition worked out at 18.4% in [1]; 5.76% in [2]; 19.3% in assay [3]; 29.3% in assay [5]; 9.61% in assay [6]; 37.6% in assay [7]. Also, the inhibition in [8] stood at 10.1%; in assay [9] it was 37.4%; in assay [10] it was 7.25%; in assay [11] it was 17.1%; in assay [12], 3.12%; in [13] it was 3.69%. Besides, the inhibition in assay [14] was 85.5%; in [15] it was 89.7%; in [16], 79.9%; in assay [17], 64.4%.

With `CCn1cc(-c2ccnc3[nH]ccc23)c(-c2cccc(NC(=O)Nc3ccc(OCc4ccccc4)cc3)c2)n1`, the inhibition in assay [1] was 1.53%; in [2], 1.1%; in assay [3], 24.8%; in assay [4], -0.61%; in assay [5] it was 2.51%; in assay [10], 4.65%. Also, the inhibition in assay [11] is -2.76%; in assay [12], -0.99%; in [13], -0.44%; in [14], 2.13%; in assay [15] it was 3.32%; in assay [16], 3.73%. Besides, the inhibition in assay [17] came out at 4%.

On to `c1cc(-c2cnn3nc(N4CCOCC4)ccc23)nc(NC2CC2)n1`, for which the inhibition in [1] is 2.97%; in assay [2], 0.8%; in [3], 0.73%; in [4] it was -5.37%; in assay [5], -0.37%; in assay [6] it was 6.23%. The inhibition in [7] is 11.5%; in assay [8], 3.6%; in assay [9], 9.04%; in assay [10], 1.78%; in assay [12] it was -3.02%; in assay [13], 4.62%. Besides, the inhibition in assay [14] turned out to be 4.63%; in [15], 16.4%; in [16], 6.59%; in assay [17], 37.2%.

With `CN(C)CCOc1ccc(-c2nc(-c3ccncc3)c(-c3ccc4c(c3)CC/C4=N\O)[nH]2)cc1`, the inhibition was 5.27% in [1]; 3.06% in assay [2]; 16.4% in assay [3]; -1.98% in assay [4]; 63.5% in assay [6]; 88.8% in assay [7]. The inhibition in [8] is 72.2%; in assay [9] it was 90.1%; in assay [10], 12.5%; in assay [11] it was 69.9%; in assay [12] it was -2.04%; in [13], 2.08%. In addition, the inhibition amounted to 2.63% in assay [14], 6.56% in [15], 2.57% in assay [16] and 9.36% in [17].

As to `COc1cc2c(cc1Nc1nc(Nc3ccsc3C(N)=O)c3cc[nH]c3n1)N(C(=O)CN(C)C)CCC2(C)C`, the inhibition in assay [1] worked out at 18.6%; in assay [2], 2.57%; in [3], 0.61%; in [4], 2.36%; in [5], 14.9%; in assay [6], 6.5%. Further, the inhibition was 14.9% in assay [7]; 7.15% in [8]; 14% in [9]; 1.55% in assay [10]; -0.27% in assay [11]; -1.47% in assay [12]. The inhibition in assay [13] stood at 2.28%; in assay [14], 90.7%; in [15], 98%; in [16], 85.4%; in [17], 93.9%.

In the case of `COc1ccc(-c2nn3ncccc3c2-c2ccnc(Nc3ccc4c(c3)OCCO4)n2)cc1`, the inhibition in [1] is 9.92%; in assay [2] it was 79.3%; in [3], 95.8%; in assay [5] it was -0.83%; in assay [6], 2.67%; in assay [7], 5.07%. Moreover, the inhibition was 1.25% in assay [8]; 4.88% in assay [9]; -0.5% in assay [10]; -7.5% in [11]; -0.42% in assay [12]; -0.94% in assay [13]. Also, the inhibition stood at 7.1% in [14], 11.4% in [15], 6.14% in assay [16] and 10.2% in [17].

Turning to `Clc1ccc(-c2nn3ncccc3c2-c2ccnc(Nc3ccccc3)n2)cc1`, the inhibition in assay [1] came to 5.63%; in [2], 44.9%; in assay [3] it was 89.5%; in [4] it was 0.2%; in [5], 0.42%; in assay [6], 2.69%. The inhibition was 4.94% in assay [7]; 2.08% in [8]; 5.6% in assay [9]; -2.35% in assay [10]; -3.34% in [11]; -3.75% in assay [12]. The inhibition amounted to 1.51% in assay [13]; 1.23% in assay [14]; 5.86% in assay [15]; 3.01% in assay [16]; 8.26% in assay [17].

One may read the inhibition as the drop in the measured response relative to a control, in per cent.
